Test results from the supplement of paper PMC12024424.
Counter-ions that a name gives are not always drawn.

The molecules below were run on Staphylococcus aureus Sa2 (MRSA, cystic fibrosis isolate) (assay: growth reduction vs untreated control (viable cell count); higher = stronger antibacterial activity; extreme values may be limits of the assay). Details: 0.1 mM; 24 h.
Protocol: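 Single-dose screen of the MedChem Express Drug Repurposing Library (0.1 mM, 1% DMSO) against planktonic MRSA S. aureus Sa2 (CF isolate) in TSB in 96-well plates, 37 °C aerobic, 24 h. Assays were run in triplicate and repeated twice.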

SMILES	growth reduction
Cc1noc(-c2ccc(-c3ccc(C4(C(=O)O)CC4)cc3)cc2)c1NC(=O)O[C@H](C)c1ccccc1	100%
CC(/C=C/C=C(\C)C(=O)O)=C\C=C\C=C(C)\C=C\C=C(/C)C(=O)O [Transcrocetin meglumine salt]	92%
N#CC(c1ccc(Cl)cc1)c1c(Cl)cc(-n2ncc(=O)[nH]c2=O)cc1Cl (stereo not drawn) [Diclazuril]	100%
Cc1ccc(NC(=O)C2(c3ccc4c(c3)OC(F)(F)O4)CC2)nc1-c1cccc(C(=O)O)c1 [Lumacaftor]	96%
CN1C(=O)[C@@H](NC(=O)c2n[nH]c(Cc3ccccc3)n2)COc2ccccc21	90%
Cn1ncc(Cl)c1-c1cc(C(=O)N[C@H](CN)Cc2cccc(F)c2)sc1Cl [Afuresertib]	100%
CC(=O)Oc1ccccc1C(=O)Nc1ncc([N+](=O)[O-])s1 [Nitazoxanide]	100%
COc1cccc2c1C(=O)c1c(O)c3c(c(O)c1C2=O)C[C@@](O)(C(=O)CO)C[C@@H]3O[C@H]1C[C@H](N)[C@H](O)[C@H](C)O1 [Doxorubicin (hydrochloride)]	100%
Cc1ccc(-c2cc(C(F)(F)F)nn2-c2ccc(S(N)(=O)=O)cc2)cc1 [Celecoxib]	90%
Fc1ccc2c(CCNCc3cccc(OCC(F)(F)C(F)F)c3)c[nH]c2c1 [Idalopirdine Hydrochloride]	100%
C[C@H]1Cc2c([nH]c3cc(Cl)c(F)cc23)[C@@]2(N1)C(=O)Nc1ccc(Cl)cc12 [Cipargamin]	100%
COC1=C(OC)C(=O)C(CCCCCCCCCC[P+](c2ccccc2)(c2ccccc2)c2ccccc2)=C(C)C1=O [Mitoquinone (mesylate)]	100%
C[C@@H](NCCCc1cccc(C(F)(F)F)c1)c1cccc2ccccc12 [Cinacalcet]	100%
COCCNCc1ccc(-c2cc3nccc(Oc4ccc(NC(=O)C5(C(=O)Nc6ccc(F)cc6)CC5)cc4F)c3s2)nc1 [Sitravatinib]	100%
Cn1cc(-c2ccncc2)c(-c2ccc(OCc3ccc4ccccc4n3)cc2)n1 [Mardepodect (hydrochloride)]	97%
Cc1cc(C)cc([C@@H]2CCCN2Cc2ccc(Oc3ccc(C(N)=O)cc3F)cc2)c1 [Aticaprant]	100%
CC(C)(C)CC(C)(C)c1ccc(OCCOCC[N+](C)(C)Cc2ccccc2)cc1 [Benzethonium chloride]	100%
Cc1ccc(C#Cc2ccc(S(=O)(=O)N[C@H](Cc3c[nH]c4ccccc34)C(=O)O)s2)cc1	100%
CCCCc1nc(-c2ccc(OCCCN(CC)CC)cc2)cn1-c1ccc(Oc2ccc(Cl)cc2)cc1 [Azeliragon]	100%

SMILES	growth reduction
COc1c(-c2ccc3cc(NS(C)(=O)=O)ccc3c2)cc(-n2ccc(=O)[nH]c2=O)cc1C(C)(C)C [Dasabuvir]	93%
COc1ccc(NS(=O)(=O)c2c(F)c(F)c(F)c(F)c2F)cc1F [Batabulin]	98%
O=c1oc2ccccc2c(O)c1Cc1c(O)c2ccccc2oc1=O [Dicoumarol]	100%
COc1cc(C(=O)NS(=O)(=O)c2ccccc2C)ccc1Cc1cn(C)c2ccc(NC(=O)OC3CCCC3)cc12 [Zafirlukast]	100%
O=c1[nH]c(=O)n([C@H]2C[C@H](O)[C@@H](CO)O2)cc1/C=C/Br [Brivudine]	100%
C[C@H]1O[C@@H](n2cc(F)c(=O)[nH]c2=O)[C@H](O)[C@@H]1O [Doxifluridine]	100%
Nc1ccn([C@@H]2O[C@H](CO)[C@@H](O)C2(F)F)c(=O)n1 [Gemcitabine]	100%
C=CC(=O)Nc1cc(Nc2nccc(-c3cn(C4CC4)c4ccccc34)n2)c(OC)cc1N(C)CCN(C)C [Almonertinib]	100%
N=C(N)c1ccc(OCCCCCOc2ccc(C(=N)N)cc2)cc1 [Pentamidine (isethionate)]	100%
CC1=C(C)C(=O)C(CCCCCCCCCC[P+](c2ccccc2)(c2ccccc2)c2ccccc2)=CC1=O [Visomitin]	100%
O=C(O)c1ccc2nc(-c3cc(Cl)cc(Cl)c3)oc2c1 [Tafamidis meglumine]	98%
CNCCC(Oc1ccc(C(F)(F)F)cc1)c1ccccc1 (stereo not drawn) [Fluoxetine (hydrochloride)]	100%
Cc1c(C)c2c(c(C)c1O)CCC(C)(COc1ccc(CC3SC(=O)NC3=O)cc1)O2 (stereo not drawn) [Troglitazone]	100%
CC(C)(C)NC(=O)N[C@H](C(=O)N1C[C@H]2[C@@H]([C@H]1C(=O)NC(CC1CCC1)C(=O)C(N)=O)C2(C)C)C(C)(C)C (stereo partly drawn) [Boceprevir]	92%
NCCCC[C@H](NC(=O)[C@@H](NC(=O)[C@H](Cc1c[nH]c2ccccc12)NC(=O)[C@H](CCCCN)NC(=O)[C@H](CCCCN)NC(=O)[C@H](Cc1c[nH]c2ccccc12)NC(=O)[C@H](Cc1c[nH]c2ccccc12)NC(=O)[C@H](CCCCN)NC(=O)[C@@H](N)CCCCN)C(c1ccccc1)c1ccccc1)C(N)=O	100%
C#C[C@]1(O)CC[C@H]2[C@@H]3CCc4cc(OC5CCCC5)ccc4[C@H]3CC[C@@]21C [Quinestrol]	99%
CCc1cc(F)c2nc(N3CCC(NC4CCOCC4)CC3)c(-c3nc(C)no3)c(C)c2c1	93%
CC(O)c1cc(C(=O)N[C@@H](C)Cn2ccc(-c3ccc(C#N)c(Cl)c3)n2)n[nH]1 (stereo partly drawn) [Darolutamide]	100%
CC1(C)CCC(C)(C)c2cc(Cn3cccn3)c(/C=C/c3ccc(C(=O)O)cc3)cc21 [Palovarotene]	100%
